Data: PubChem BioAssay (NCATS)
“And” between values parts separate entries of the source, which are not always exact repeats. Equal values may be shown once. Records with an inconclusive call do not appear. Unmarked numbers belong to inactive results. The source made the active and inactive calls. Calls follow the shape of the dose curve; as a rule, active = well fitted activation curve with a large enough effect; inconclusive = small, poorly fitted or top-dose-only effect; inactive = no such curve, though single readings can be large or run the other way.

Biological target: Cellular tumor antigen p53 (Homo sapiens) (UniProt P04637)
Sequence (P04637 whole entry, looked up): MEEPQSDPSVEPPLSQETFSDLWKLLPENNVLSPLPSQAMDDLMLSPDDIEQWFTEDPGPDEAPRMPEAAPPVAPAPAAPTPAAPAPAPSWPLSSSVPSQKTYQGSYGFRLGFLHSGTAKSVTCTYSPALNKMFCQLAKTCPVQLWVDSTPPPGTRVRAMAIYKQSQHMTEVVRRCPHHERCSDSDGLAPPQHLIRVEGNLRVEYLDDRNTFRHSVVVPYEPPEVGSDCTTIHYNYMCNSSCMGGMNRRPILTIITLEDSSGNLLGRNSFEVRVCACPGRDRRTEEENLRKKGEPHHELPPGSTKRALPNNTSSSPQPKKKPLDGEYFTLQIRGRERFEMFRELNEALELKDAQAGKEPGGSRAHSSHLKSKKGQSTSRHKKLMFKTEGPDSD
Assay: Primary qHTS for small molecule compounds that upregulate eGFP-tagged delta133p53alpha (in N-terminal) cells. (AID 2060322); also: nearly all actives have a fitted effect of over 75% in size;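 as to activation: series mostly up to about 56 µM; 0% = DMSO vehicle and 100% = reference activator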
Details: NCI-H358 eGFP-delta133p53alpha fluorescence, 24 h; activation: stronger effect = higher value
Outline: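 NCI-H358 cells pre-induced 24 h with 10 ng/ml doxycycline to express N-terminal eGFP-delta133p53alpha, then dosed 24 h at 37C without doxycycline; fixed, Hoechst-stained, GFP intensity by laser scanning cytometry, normalized to DMSO (0%) and 57.5 uM 5-azacytidine (100%).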
Potency is read from the fitted curve at half-maximal effect.

Row | SMILES | activation | Potency
1 | O=Cc1ccc(O)c(O)c1O | -4.18% | 
2 | CCCCCCCCCCCCCCCC(=O)O | -13.4% | 
3 | CC(=O)CC(c1ccc([N+](=O)[O-])cc1)c1c(O)c2ccccc2oc1=O (stereo not drawn) | -10% | 
4 | COc1ccccc1N1CCN(CC(O)COc2cc(OC)c(OC)c(OC)c2)CC1 (stereo not drawn) | -6.21% | 
5 | CC(O)=C(C#N)C(=O)Nc1ccc(C(F)(F)F)cc1 | 11.7% | 
6 | CC(=O)N(CC(O)CN(C(C)=O)c1c(I)c(C(=O)NCC(O)CO)c(I)c(C(=O)NCC(O)CO)c1I)c1c(I)c(C(=O)NCC(O)CO)c(I)c(C(=O)NCC(O)CO)c1I (stereo not drawn) | -16.7% | 
7 | CC(=O)Nc1c(I)cc(I)c(C(=O)O)c1I | -3.95% | 
8 | Nc1ccc(O)c(C(=O)O)c1 | -19.2% | 
9 | CCOc1ccc(Cc2cc([C@@H]3O[C@H](CO)[C@@H](O)[C@H](O)[C@@H]3O)ccc2Cl)cc1 | -1.71% | 
10 | CN1CCCN=C1COC(=O)C(O)(c1ccccc1)C1CCCCC1 (stereo not drawn) | 2.51% | 
11 | O=C1NC(=O)C(=Cc2ccc3nccnc3c2)S1 | -3.42% | 
12 | CN(C)C(=N)N=C(N)N | 2.2% | 
13 | CC(C)(C)CC(=O)OCC(=O)[C@@]1(O)CC[C@H]2[C@@H]3CCC4=CC(=O)C=C[C@]4(C)[C@H]3[C@@H](O)C[C@@]21C | -9.21% | 
14 | COc1ccc(C(=O)c2ccccc2O)c(O)c1 | 10.9% | 
15 | CC(=O)NCC(=O)N1[C@H]2CC[C@H]1c1cc(Nc3ncc(C(F)(F)F)c(NC4CCC4)n3)ccc12 | 32.7% | 
16 | Nc1c(C(=O)Nc2ccc(F)cc2)sc2nc(-c3cccs3)cc(C(F)(F)F)c12 |  | 1.53 µM (active)
17 | Cc1cnn(C)c1C(=O)Nc1cc(Nc2ccc3c(C=Cc4ccccn4)n[nH]c3c2)ccc1F | 18.7% | 
18 | O=C(O)[C@H](O)c1ccccc1 | -6.21% | 
19 | CCC(=C(CC)c1ccc(O)cc1)c1ccc(O)cc1 | -17% | 

Row | SMILES | activation | Potency
20 | CC[C@H]1OC(=O)[C@H](C)[C@@H](O[C@H]2C[C@@](C)(OC)[C@@H](O)[C@H](C)O2)[C@H](C)[C@@H](O[C@@H]2O[C@H](C)C[C@H](N(C)C)[C@@H]2O)[C@](C)(O)C[C@@H](C)CN(C)[C@H](C)[C@@H](O)[C@]1(C)O | 2.23% | 
21 | CCOC(=O)N1CCN([N+]([O-])=NOc2ccc([N+](=O)[O-])cc2[N+](=O)[O-])CC1 | 8.17% | 
22 | CCN(CC)CCNC(=O)c1c(C)[nH]c(C=C2C(=O)Nc3ccc(F)cc32)c1C |  | 12.5 µM (active)
23 | CC(CC1c2ccccc2CCc2ccccc21)CN(C)C (stereo not drawn) | -10% | 
24 | CC1(C)O[C@@H]2C[C@H]3[C@@H]4CCC5=CC(=O)CC[C@]5(C)[C@@]4(F)[C@@H](O)C[C@]3(C)[C@]2(C(=O)CCl)O1 | -1.67% | 
25 | Cn1cc(C=CC(=O)c2cccc(F)c2)cc1C=CC(=O)NO |  | 38.5 µM (active)
26 | NCCNCCNCCN | -9.6% | 
27 | Oc1cc(O)cc(C=Cc2ccc(O)c(O)c2)c1 | 8.33% | 
28 | CC(=O)Nc1ccc(/C=N/NC(N)=S)cc1 | -14.2% | 
29 | Nc1ccc(S(=O)(=O)Nc2ccccn2)cc1 | -36.8% and 13.3% | 
30 | CCc1ccc(C(=O)C(C)CN2CCCCC2)cc1 (stereo not drawn) | -5.86% | 
31 | CC(C)C[C@H](NC(=O)CNC(=O)[C@H](Cc1ccc(O)cc1)NC(=O)[C@H](CO)NC(=O)[C@H](Cc1c[nH]c2ccccc12)NC(=O)[C@H](Cc1cnc[nH]1)NC(=O)[C@@H]1CCC(=O)N1)C(=O)N[C@@H](CCCN=C(N)N)C(=O)N1CCC[C@H]1C(=O)NCC(N)=O (stereo in doubt) | -1.69% | 
32 | O=c1cc[nH]c(=O)[nH]1 | -12.6% | 
33 | Nc1ccc(S(=O)(=O)Nc2ccc(Cl)nn2)cc1 | 2.51% | 
34 | NS(=O)(=O)Cc1noc2ccccc12 | 10.9% | 
35 | OCC(O)CS (stereo not drawn) | -8.47% | 
36 | CC(C(=O)O)c1ccc2c(c1)Cc1cccnc1O2 (stereo not drawn) | -30.1% | 
37 | Oc1cccc(-c2c3nc(c(-c4cccc(O)c4)c4ccc([nH]4)c(-c4cccc(O)c4)c4nc(c(-c5cccc(O)c5)c5ccc2[nH]5)CC4)C=C3)c1 | 25.9% | 
38 | COc1ccc(/C(C)=C/C(=O)O)c(OC)c1 | -10.7% | 
